Unmarked numbers belong to inactive results.

The record followed here is the supplement of paper PMC11219838.

This experiment concerns Caenorhabditis elegans L1 (N2). Description: survival and reproduction score of C. elegans L1 (0: 0-10 living worms, 1: 11-20, 2: 21-50, 3: >50, 4: overgrown) (score 0-4); higher = more worms, less nematicidal, active = 1 or less; extreme values may be limits of the assay. The note with it: 60 µM; 6 days; temperature: 20 °C. The procedure: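 DODA library (846 commercial 1,3,4- and 1,2,4-oxadiazole compounds plus commercial nematicide controls) screened at a single dose of 60 µM (0.6% DMSO) in 96-well plates, two biological replicates. Read-outs: C. elegans N2 L1 survival/reproduction score at day 6, 20 °C (0: 0-10 worms, 1: 11-20, 2: 21-50, 3: >50, 4: overgrown/starved). C. elegans daf-2 dauer, D. dipsaci and M. hapla J2 mobility at day 5, 20 °C, and P. penetrans mobility at day 5, 20 °C, each relative to DMSO controls. M. hapla egg hatching at day 12, 25 °C, relative to the mean of 8 DMSO wells on the same plate.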
For `Cc1ccc(-c2noc(-c3ccco3)n2)s1`, the “survival and reproduction score” value is 0 (active).
In the case of `O=C(CSc1nnc(-c2ccco2)o1)Nc1ccc(Br)cn1` it was 4; in that of `Brc1ccc(OCc2nc(-c3ccc4c(c3)OCO4)no2)cc1`, 4; in that of `CC(C)Oc1ccc(-c2nc(-c3ccccn3)no2)cc1`, 0 (active).
`COc1ccc(-c2nc(-c3ccc(Cl)cc3)no2)cc1`: the “survival and reproduction score” value is 4.
In the case of `COc1ccc(Cl)cc1NC(=O)CSc1nnc(-c2ccco2)o1` it was 4; in that of `CCn1cc(C(=O)CSc2nnc(-c3ccccc3)o2)c2ccccc21`, 4.
As for `Cc1ccc(-c2nnc(SCC(=O)Nc3cc(C)ccc3C)o2)cc1`, the “survival and reproduction score” value was 4.
For `Brc1ccc(-c2nc(-c3ccncc3)no2)cc1` the value was 0 (active).
For `O=C(CSc1nnc(-c2ccco2)o1)Nc1ccc(F)cc1` the value was 3.5.
For `N#Cc1ccc(CSc2nnc(-c3ccncc3)o2)cc1`, the “survival and reproduction score” value was 4.
For `C=CCOc1cccc(-c2nc(-c3cccnc3)no2)c1` the value was 0 (active); for `COc1nc(-c2ccccc2)ccc1-c1noc(-c2ccccc2Cl)n1`, 4.
In the case of `Cc1cccc(-c2noc(-c3ccccc3Cl)n2)c1` it was 4.
For `Cc1cccc(-c2noc(COc3ccccc3Cl)n2)c1` the value was 4; for `O=C(CSc1nnc(-c2ccncc2)o1)Nc1cccc(Cl)c1Cl`, 4.
For `O=C(Nc1ccccc1-c1nc(-c2cccnc2)no1)c1cccs1`, the “survival and reproduction score” value is 4.
As for `Cc1ccccc1CSc1nnc(-c2ccccc2)o1`, the “survival and reproduction score” value was 4.
In the case of `Cc1ccc(C(=O)Nc2ccccc2-c2nc(-c3ccncc3)no2)cc1C` it was 4; in that of `Cc1ccc(OCc2nc(-c3ccccc3)no2)cc1C`, 4.
Consider `O=C(CSc1nnc(-c2ccccc2)o1)c1ccc(Br)cc1`, for which the “survival and reproduction score” value is 4.
`Clc1ccc(SCc2nc(-c3ccccc3)no2)cc1`: the “survival and reproduction score” value was 0 (active).
For `Cc1cc(OCc2nc(-c3cccnc3)no2)c(C)c(C)c1Br` the value was 4; for `COc1ccc(CSc2nnc(-c3ccc(Cl)cc3Cl)o2)cc1`, 0 (active); for `Cc1cc(OCc2nc(-c3ccccc3)no2)cc(C)c1Cl`, 4.
For `COc1ccccc1NC(=O)CSc1nnc(-c2ccc(Cl)cc2)o1` the value was 4; for `Cc1cccc(-c2nnc(SCC(=O)NCCc3ccccc3)o2)c1`, 4.
For `Clc1ccc(OCc2nc(-c3ccc4c(c3)OCO4)no2)cc1` the value was 4; for `Cc1ccccc1-c1nc(-c2ccccc2Cl)no1`, 0 (active); for `Cc1ccc(NC(=O)CSc2nnc(-c3ccco3)o2)cc1Br`, 4.
In the case of `Fc1cccc(Cl)c1CSc1nnc(-c2ccccc2Cl)o1`, the “survival and reproduction score” value is 4.
For `Cc1cccc(-c2noc(-c3ccccc3Br)n2)c1` the value was 3.5; for `COc1ccc(CC(=O)Nc2ccc(-c3noc(-c4ccccc4Br)n3)cc2)cc1`, 4; for `Cc1ccc(C)c(-c2nc(-c3cccnc3)no2)c1`, 0 (active).
For `Cc1cccc(-c2nnc(SCC(=O)Nc3ccccc3F)o2)c1` the value was 4.
For `CC(C)C(=O)Nc1ccccc1-c1nc(-c2ccccc2)no1` the value was 4; for `Cc1ccc(-c2nnc(SCC(=O)NCc3ccccc3)o2)cc1`, 4.
As to `Cc1ccc(OCc2nc(-c3ccc(Cl)cc3)no2)cc1C`, the “survival and reproduction score” value is 4.
For `Clc1ccc(OCc2nc(-c3ccccc3)no2)cc1` the value was 4; for `COc1ccc(Cl)cc1NC(=O)CSc1nnc(-c2ccc(Br)cc2)o1`, 4.
